The source of these data is PubChem BioAssay AID1042 (National Center for Advancing Translational Sciences (NCATS), 2008).

Structures are written as SMILES. Inconclusive results are not listed. Unmarked numbers belong to inactive results. The source made the active and inactive calls.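 The calls were made as follows: active = raised CDH13 expression over DMSO controls, judged by fold change in triplicate runs, no set cutoff; inconclusive = doubtful CDH13 rise, criteria not stated; inactive = no rise, falls in expression ignored.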

The nature of the assay: CDH13 Derepression/Induction Secondary Assay for qHTS Assay for Epigenetic Modulators. The note with it: H358 cells, CDH13 mRNA qPCR, 72 h; stronger effect = higher value. The source says: NIH Molecular Libraries Screening Centers Network [MLSCN] NIH Chemical Genomics Center [NCGC] MLSCN Grant: 1 X01 MH079860-01 Assay Provider: Elisabeth D. Martinez, University of Texas SW Medical Center NCGC Assay Overview: This secondary assay characterizes selected actives identified in the qHTS of the Locus Derepression (LDR) assay (PubChem AID 597). The LDR assay detects the derepression of a GFP reporter that is stably integrated in a region of the genome of murine c127i mammary cells that is presumably silenced. Compounds that cause derepression of the locus to express GFP are identified by enumerating GFP positive cells using a laser-scanning microplate cytometer. Selected LDR actives were assayed for the induction of CDH13 gene expression, a gene silenced by methylation of its promoter. Treatment of cells with DNA methyltransferase inhibitors, like 5-azadeoxycytidine, or with HDAC inhibitors, like trichostatin A, induce CDH13 gene expression. Compounds active in this assay may modulate components involved in DNA methylation, histone acetylation or gene transcription.
NCGC Assay Protocol Summary Exponentially growing H358 non-small cell lung cancer cells were treated daily with fresh media containing the indicated concentrations of compounds for 72 hr. Cellular RNA was extracted, quantified, DNAse treated and reverse transcribed. The resulting cDNA was amplified in TaqMan real time quantitative PCR assays (Applied Biosystems) containing validated primers specific for CDH13 (Hs00169908.m1). Reactions were performed on an ABI Prism 7900HT, with an initial 2 min preincubation at 50 C, followed by 10 min at 95 C and then 40 cycles of 95 C for 15 seconds and 60 C for 1 min. GAPDH and 18S ribosomal RNA were used as references. Gene expression was measured by fold-induction over control DMSO-treated samples (36-37 average cycle time). Increases corresponded to at least 2-3 cycle time differences over DMSO controls, which were in the measurable range. Decreases in expression were considered insignificant as measurement of the DMSO samples were at the low limit of detection. Reactions were run in triplicate and error bars represent standard deviations. For further details, see R.L. Johnson, W. Huang, A. Jadhav, C.P. Austin, J. Inglese, E.D. Martinez, A Quantitative High-Throughput Screen Identifies Potential Epigenetic Modulators of Gene Expression, Analytical Biochemistry (2007), doi: 10.1016/j.ab.2007.12.028
(In qHTS, concentration-response curves come from the screen itself.)
As to `CC(C)C(=O)NC(c1ccco1)c1cc([N+](=O)[O-])c2cccnc2c1O` (stereo not given), the fold change was 9 (active).

Take `CCN1CSC(=S)N(CC)C1`: the fold change is 1.

On to `O=Nc1ccc(O)c2ncccc12`, for which the fold change was 85 (active).

With `O=C(CSc1cccc2cccnc12)N1CCCC1`, the fold change is 1.

For the compound `CN(C)C(=O)CSc1cccc2cccnc12`, the fold change was 1.

Turning to `O=C(CSc1cccc2cccnc12)NCc1ccccc1`, the fold change was 2.

Regarding `CN1CCN(Cc2cc(Cl)c3cccnc3c2O)CC1`, the fold change was 10 (active).

As for `CC(C)C(=O)NC(c1ccco1)c1ccc2cccnc2c1O` (stereo not given), the fold change was 12 (active).

Regarding `Nc1ncn([C@H]2C[C@H](O)[C@@H](CO)O2)c(=O)n1`, the fold change was 9 (active).

With `CC(/C=C/C(=O)NO)=C\[C@@H](C)C(=O)c1ccc(N(C)C)cc1`, the fold change was 256 (active).
